Each structure is given as a SMILES string. Several values for one entry are separate records, joined by “and”; a condition that tells them apart may be missing. Equal entries are not always repeated. This is part of a sample that, as a whole, favours compounds with a hit. Of some 83,000 tested, about 20% had one in any assay.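 Interpretation: 100, growth as untreated; towards 0, rising growth inhibition; 0, no net growth; 0 to -100, cell death. Compounds scoring below 10 were considered active.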 Activity calls are given as the source filed them.

The test system of one experiment is SK-MEL-2 melanoma. In words: NCI-60 one-dose screen, 48 h (100 = growth as untreated, 0 = no growth, -100 = all killed). As to conditions: 1 µM. As for the experimental part: Growth inhibition of the SK-MEL-2 human tumor cell line is measured as a screen for anti-cancer activity. Cells are grown in 96 well plates and exposed to the test compound for 48 hours. Compounds are tested at a single concentration, which is 10^-5 M for most compounds. The reported endpoint is percent growth (GI% or GIPRCNT), where numbers from 0 - 100% represent growth inhibition, and numbers from -100% - 0 represent cell death. For example, a value of 40 represents 60% growth inhibition. A value of 0 means no net growth occurred over the course of the experiment. A value of -40 indicates 40% of cells at the beginning of the experiment died by the end of the experiment. A value of -100 means all cells are dead at the end of the experiment.
NCI-60 Human Tumor Cell Lines Screen was performed using the standard one-dose NCI protocol, which is described in more detail at https://dtp.cancer.gov/discovery_development/nci-60/default.htm.
Compounds with GIPRCNT values below 10 were considered active. Activity score was based on GIPRCNT using the following formula: […]
Score is 0 for GIPRCNT values of 100 or above, 50 for GIPRCNT values of 0, and 100 for GIPRCNT values of -100.
Regarding `CNC(=O)c1cc(Oc2ccc(CC(=O)Nc3cc(C(C)(C)C)nn3C)cc2)ccn1`, the growth was 67.9% (inactive).

The same experiment, now with this note: 10 µM.
For `CC(C)(C)c1cc(NC(=O)Cc2ccc(-c3cnc4cc(-c5cnn(CCN6CCOCC6)c5)ccc4n3)cc2)no1`, the growth was -8.73% (active).

As to `CCc1ccccc1-n1c(N)c(C#N)c(-c2ccc(OC)c(OC)c2)c(C#N)c1=O`, the growth is 108% (inactive). The same measure, in the same setting: under `CC1(C)OB(c2ccc(Cn3cc(F)c(=O)[nH]c3=O)cc2)OC1(C)C` stands 113% (inactive); under `Cc1[nH]c(-c2nc3ccccc3[nH]2)c(C)c1C(=O)NC(C)C1CCCCC1` (stereo not given), 87.2% (inactive). Regarding `CNC(=O)c1cc(Oc2ccc(CC(=O)Nc3cc(C(C)(C)C)nn3C)cc2)ccn1`, the growth was 55.6% (inactive).

Staying with this experiment, now noted: 10 µM unless noted.
In the case of `S=C1SCN(Cc2ccccc2)CN1Cc1ccccc1`, the growth is 85% (inactive). `COc1ccc2ccccc2c1/C=N/N1CCCCC1`: the growth is 102% (inactive).

`S=C(S)N1CCCC1`: the growth was 98% (inactive) and 99.7% (inactive).

`COc1ccc(S(=O)(=O)N2CCOCC2)cc1NC(=O)c1[nH]c(C)c2c1CCCCC2=O`: the growth is 105% (inactive) and 67.5% (inactive). Turning to `CCN(CC)CCCC(C)Nc1ccnc2cc(Oc3ccccc3)ccc12` (stereo not given), the growth was 115% (inactive).

Turning to `COc1ccccc1NC(=O)OCC#CCOC(=O)Nc1ccccc1OC`, the growth was 95.2% (inactive) and 95% (inactive). As for `c1ccc2cc(C[n+]3ccn(Cc4ccc5ccccc5n4)c3)ccc2c1`, the growth was -35.6% (active) and -4.1% (active).

As for `CCOc1ccc(Nc2c3ccccc3nc3ccccc23)cc1`, the growth is 104% (inactive) and 34% (inactive) and 72.1% (inactive). As to `OCc1ccccn1`, the growth was 106% (inactive). Turning to `CC1CCCC(=O)O1` (stereo not given), the growth is 103% (inactive) and 107% (inactive). Same read-out and setting: to `CCOC(=O)c1sc(N)nc1-c1ccccc1` belongs 95.9% (inactive); to `CO/N=C/C=C\C(=O)N/C=C/C[C@H]1/C=C/[C@H](O)/C=C\C=C\c2cccc(O)c2C(=O)O1`, 5.72% (active) and -20.7% (active). Turning to `O[C@H](c1cc(C(F)(F)F)nc2c(C(F)(F)F)cccc12)[C@@H]1CCCCN1`, the growth is 73.6% (inactive) and 52.5% (inactive). In the case of `Nc1ccc2[nH]c(-c3ccccc3)cc(=O)c2c1`, the growth was 78.8% (inactive). For the compound `O=C(N/N=C/c1cccc2ccccc12)C1CC1`, the growth is 98.6% (inactive) and 115% (inactive). For the compound `O=C1C2=C(C(=O)c3ccccc31)C(O)(S(=O)(=O)O)C(O)(S(=O)(=O)O)C1N=CC=CC21` (stereo not given), the growth is 65.2% (inactive) and 47.4% (inactive). As to `O=C1OC(Oc2ccc(Br)cc2)(c2ccccc2)c2ccccc21` (stereo not given), the growth was 74.2% (inactive) and 73.2% (inactive). For `Oc1ccc(/C=C/c2ccccc2)cc1`, the growth is 98.4% (inactive) and 98.8% (inactive). Still for that read-out and setting: under `COc1ccc(/C(C#N)=C/c2ccccn2)cc1` stands 103% (inactive) and 117% (inactive); under `Nc1ccccc1Nc1ccccc1`, 133% (inactive) and 78.1% (inactive); under `CN1C(=O)C(N=Nc2ccc([N+](=O)[O-])cc2)SC1=S` (stereo not given), 52.2% (inactive) and 60.1% (inactive). Consider `Cc1ccc(S(=O)(=O)NCN2C(=O)c3ccccc3C2=O)cc1`, for which the growth was 106% (inactive).

On to `CN(C)CCCNC1=C(Cl)C(=O)c2ccccc2C1=O`, for which the growth was 87.6% (inactive) and -34.4% (active). With `Cc1n[nH]c(=O)n(/N=C\c2c[nH]c3ccccc23)c1=O`, the growth was 104% (inactive). Turning to `CC1=C[C@H]2c3c(c(O)c(O)c4oc5cc(O)cc(O)c5c(=O)c34)[C@H](c3cc(O)c(O)c4oc5cc(O)cc(O)c5c(=O)c34)[C@H]2C(C)(C)C1`, the growth was -20% (active) and -41.4% (active). Turning to `C1CCCCNCCC1`, the growth is 115% (inactive).

On to `COc1ccc2nc(Cl)cc(C)c2c1`, for which the growth is 99.6% (inactive). Consider `CCOc1ccc2cc(-c3nn(CC4CCN(C)CC4)c4ncnc(N)c34)ccc2c1`, for which the growth is 108% (inactive).

`Cc1cc(-c2ccc(NS(=O)(=O)c3ccccc3)c(C)c2)ccc1NS(=O)(=O)c1ccccc1`: the growth is 85% (inactive) and 102% (inactive).

The same experiment, now with this note: 30 µM.
On to `CC(C)(C)c1cc(NC(=O)Cc2ccc(-c3cnc4cc(-c5cnn(CCN6CCOCC6)c5)ccc4n3)cc2)no1`, for which the growth was 29.7% (inactive). As for `CNC(=O)c1cc(Oc2ccc(CC(=O)Nc3cc(C(C)(C)C)nn3C)cc2)ccn1`, the growth is 78.3% (inactive).

The same experiment, now with this note: 50 µM.
Take `CC1(C)OB(c2ccc(Cn3cc(F)c(=O)[nH]c3=O)cc2)OC1(C)C`: the growth was 41.5% (inactive).

The experiment is the same for the next values; noted with them: 100 µM.
As to `CCc1ccccc1-n1c(N)c(C#N)c(-c2ccc(OC)c(OC)c2)c(C#N)c1=O`, the growth is 38% (inactive). As to `Cc1[nH]c(-c2nc3ccccc3[nH]2)c(C)c1C(=O)NC(C)C1CCCCC1` (stereo not given), the growth was -81.6% (active).

The values are drawn from PubChem BioAssay (NCI).
